# GIRK2 activator: Activators of human GIRK2-containing channels. activation (% efficacy), % for hits at 37.5 µM. AID 1259324. 34,000 tested, under 10 active. HEK293 GIRK2/NPY4 cells, thallium flux fluorescence;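 active = primary screen hit, no activity in plain HEK293 cells, and in GIRK2-only cells above 5% efficacy rising with concentration; inactive = the rest, including fluorescent compounds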;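 also: efficacy is normalized control-subtracted fluorescence 15 s after thallium addition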
# AMPAR-TARP mod: GluA2-stargazin AMPA receptor complex modulation; hit rate 3.5% among 40,000; HEK293 GluA2+stargazin, membrane potential dye (FDSS), glutamate EC50; hits were called plate by plate, in both directions; O88602+P19491; calls only at 30 µM;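 active = any of four per-well response measures lying three or more SD from its plate-wide compound average, in either direction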
# The depositor's hits bear a star; i = inactive; . = no result shown; + = active, no number. The entries come from a sample that favours hits as a whole.
SMILES,GIRK2 activator,AMPAR-TARP mod
CC(=O)N1CCN(c2ccnc3c2c(=O)n(CC(=O)N2CCc4ccccc42)c(=O)n3C)CC1,.,i
CCC1(C)CC(CCN(Cc2ccccc2F)C(C)=O)(c2ccccc2)CCO1 (stereo not drawn),.,+
COc1ccc(S(=O)(=O)CC(=O)Nc2nc(-c3cc(Cl)sc3Cl)cs2)cc1,i,+
COc1ccc(N2CCN(C(=O)c3ccc(S(=O)(=O)N4CCCC4)cc3)CC2)nn1,i,.
Cc1cc(Nc2ccc(C)c(Cl)c2)nc(-n2cc([N+](=O)[O-])cn2)n1,i,i
Cc1cc(C(=O)NCC2CCN(C(=O)c3cc4ccccc4o3)CC2)c(C)o1,i,i
COc1ccc2nc(N(CCN3CCOCC3)C(=O)c3ccc(Cl)s3)sc2c1,.,+
CN(C)CCN(C(=O)c1ccn(C)n1)c1nc2ccc(Cl)cc2s1,i,+
CCn1nccc1C(=O)Nc1nc2ccc(SC)cc2s1,i,i
CCCc1c(C(=O)Nc2cc(OC)ccc2OC)nnn1-c1ccccc1,i,i
Cc1cc(C)c(S(=O)(=O)Nc2ccc(F)cc2)c(C)c1N(C)S(C)(=O)=O,i,i
COC(=O)Cn1c(=O)c2c(nc(-n3nc(C)cc3C)n2Cc2ccccc2)n(C)c1=O,i,i
CCNC(=O)C1Cc2ccccc2N1C(=O)Nc1cccc(OC)c1OC (stereo not drawn),i,i
O=S(=O)(c1ccccc1)c1nc(-c2ccccc2Cl)oc1N1CCCC1,i,+
O=C(COc1ccc2ccccc2c1)NCC(O)c1ccc(C(F)(F)F)cc1 (stereo not drawn),i,.
CSc1nn(CC(=O)Nc2c(C)cccc2C)c(N)c1S(C)(=O)=O,i,+
Cn1nnc2c(SCc3cccc(Cl)c3)ncnc21,i,i
Cc1ccc(CSC2=NCCN2S(=O)(=O)c2ccc(Br)cc2)cc1,.,i
NCC(O)COCC1COc2ccccc2O1 (stereo not drawn),i,i
Cc1sc(NC(=O)c2ccc(S(=O)(=O)C(C)C)cc2)c(C#N)c1C,i,i
COc1cccc2sc(N3CCN(C(=O)CS(=O)(=O)Cc4ccccc4)CC3)nc12,i,i
C/C=C/Cn1c(=O)c2c(nc3n2CCCN3c2cc(OC)ccc2OC)n(C)c1=O,.,i
Cc1ccc(-c2cc(C(F)F)n3ncc(C(=O)N4CCC(C)CC4)c3n2)cc1,.,+
Cn1c(=O)c2c(SCCO)ccnc2n(C)c1=O,.,i
Cc1ccc(C(C)C)c(OCCCn2c(CCCO)nc3ccccc32)c1,i,i
SMILES,GIRK2 activator,AMPAR-TARP mod
COc1ccccc1-c1ccc(=O)n(CC(=O)Nc2nc3ccccc3s2)n1,i,i
O=C(c1ccccc1)N1N=C(c2ccc(F)cc2)CC1c1ccc2nccnc2c1 (stereo not drawn),i,.
COc1ccc(C)c2sc(NC(=O)C3CCCN3S(C)(=O)=O)nc12 (stereo not drawn),i,.
CCOCCn1c(-n2nc(C)cc2C)nc2c1c(=O)n(Cc1ccc(F)cc1)c(=O)n2C,i,i
COc1ccc(CNC(=O)/C(C#N)=C/N2CCN(Cc3ccc4c(c3)OCO4)CC2)cc1,i,+
COCCNC(=O)Cc1ccc(NC(=O)COc2ccc(Cl)cc2)cc1,i,i
COc1cccc(C(=O)Nc2nnc(-c3ccc(C)c(C)c3)o2)c1,i,i
O=C(NCCS(=O)(=O)N1CCN(c2ccccn2)CC1)c1cccc(Cl)c1,i,.
COC(=O)c1ccc(NC(=O)CN2CCN(C3c4ccccc4-c4ccccc43)CC2)cc1,.,i
CCC(=O)N1c2ccccc2NC2=C(C(=O)CC(C)(C)C2)C1c1ccc(OCc2ccccc2)cc1 (stereo not drawn),.,+
Cc1cc(C(=O)N2CCOCC2)nn1CC(=O)Nc1ccc2c(c1)OCO2,i,i
Cc1cc(N2CCN(CC#N)CC2)n2nc(C(F)(F)F)c(-c3ccccc3)c2n1,i,i
Cn1cccc1C(CNC(=O)C(=O)NCc1ccc(F)cc1)N1CCOCC1 (stereo not drawn),i,i
CCCC(=O)Nc1ccc(S(=O)(=O)NCCn2nc(-c3cccnc3)ccc2=O)cc1,i,.
CN(C)C(CNC(=O)Cc1cccc2ccccc12)c1ccc(F)cc1 (stereo not drawn),.,i
O=C(/C=C/c1cc2cc3c(cc2nc1Cl)OCO3)C1CC1,.,+
O=C(c1ccco1)N(CCN1CCOCC1)c1nc2ccc(Cl)cc2s1,.,+
Cc1nc(NC(=O)Cn2c(-c3cnccn3)nc3ccccc32)sc1C(=O)N(C)C,i,i
COc1cccc(C(CNC(=O)C2CCN(S(C)(=O)=O)CC2)N2CCOCC2)c1 (stereo not drawn),i,i
O=C(Cc1ccc(F)cc1)NCC(c1ccco1)N1CCOCC1 (stereo not drawn),i,i
CCCc1c(C(=O)NCc2ccccc2OC)nnn1-c1ccccc1,i,i
CCOc1ccc(OCC)c(S(=O)(=O)NCCn2nc(-c3ccc(OC)cc3)ccc2=O)c1,.,+
COc1ccc(S(=O)(=O)c2cc3cc(Cl)ccc3oc2=O)cc1,i,i
O=C(CN1CCN(CC(=O)Nc2cccc(F)c2)CC1)Nc1ccc(Cl)cc1,.,+
COc1cccc(C(CNC(=O)COc2ccccc2)N2CCOCC2)c1 (stereo not drawn),i,+
SMILES,GIRK2 activator,AMPAR-TARP mod
CC(C)c1nnc(C2CCN(C(=O)/C=C/c3ccccc3Cl)CC2)o1,i,i
O=C(Nc1ccc2c(c1)N(C(=O)C1CC1)CC2)c1ccc(Cl)c(Cl)c1,i,+
O=C(Nc1ccccc1F)c1ccc2c(c1)ncn2-c1ccccc1,i,i
Nn1c(CCc2c[nH]c3ccccc23)nn2c(=O)c3ccccc3nc12,i,i
O=C(NCCCN1CCOCC1)C(=O)Nc1ccc(F)c([N+](=O)[O-])c1,i,+
O=C(Cn1c2c(c(=O)n(C3CCCCC3)c1=O)CCC2)Nc1cccc(Cl)c1,i,i
COc1ccc(-n2nc3c(c2NC(=O)C(=O)N2CCCC2)CSC3)cc1,i,+
Cc1nc(N2CCN(c3ccccc3F)CC2)c2c3c(sc2n1)CCCC3,.,i
COc1ccccc1-c1coc2cc(OCc3ccc(F)cc3)ccc2c1=O,.,i
CC1(C)C(=O)NCCN1C(=O)c1ccco1,i,+
O=C(Nc1cccc([N+](=O)[O-])c1)C(=O)N1CCN(c2cccc(Cl)c2)CC1,.,+
COc1ccc2nc(NC(=O)NC34CC5CC(CC(C5)C3)C4)sc2c1,i,i
COc1ccc(Br)c(C(=O)Nc2cccc(-c3cnc4n3CCC4)c2)c1,i,i
Cc1cccc(Cn2c(C3CC(=O)N(Cc4ccccc4)C3)nc3ccccc32)c1 (stereo not drawn),.,+
COc1ccc(/C=C2\Oc3cc(O)ccc3C2=O)cc1OC,.,+
N#Cc1nc(-c2ccc(S(=O)(=O)N3CCCCCC3)cc2)oc1NCCCn1ccnc1,i,+
CCNc1cc(NCCNC(=O)c2ncccn2)nc(C)n1,i,+
CCOC(=O)NCc1nc2ccccc2n1Cc1ccccc1F,i,+
COc1cc(S(=O)(=O)N2CCN=C2c2ccccc2)ccc1F,.,i
CC(C)S(=O)(=O)c1ccc(CC(=O)Nc2cc(-c3cccs3)nn2CCO)cc1,i,i
CC1(C)CC2CC(C)(CN2Cc2c(O)ccc3ccccc23)C1 (stereo not drawn),.,+
O=C(c1ccc(Br)o1)N1CCC(Cn2cnc3ccccc32)CC1,i,+
CCS(=O)(=O)Nc1ccc2c(c1)N(C(=O)C(C)(C)C)CC2,i,i
